PubChem BioAssay AID1159580 (chemical genetic matrix, 2015)
In all, about 5,500 compounds went through this assay and about 2,000 (36%) were called active. About 18% were inconclusive and are not listed. No stated cut-off is given here; in the data, active means normalized growth mostly below about 0.91 (no sharp cut-off); inconclusive means no clear call, values can overlap the other calls; inactive means mostly above about 0.92. The list shows a part of the results.

Assay: chemical genetic growth profiling, strain panel (AID 1159580);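 further: tested at 20 µM; growth read once vehicle control cultures reached saturation at 30 °C; 1 = growth at the plate median or of vehicle wells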
Details: S. cerevisiae deletion strains, growth OD

Measured: normalized growth

CN1CCC23CCCC[C@H]2C1Cc1ccc(O)cc13 (stereo partly drawn)
inactive: locus YAL040C, strain CLN3, stronger effect = lower value 1.01 | locus YCL061C, strain MRC1 (second series), stronger effect = lower value 1 | locus YDR363W, strain ESC2, stronger effect = lower value 1.03 | locus YER002W, strain NOP16, stronger effect = lower value 0.998 | locus YGR229C, strain SMI1, stronger effect = lower value 1.04 | locus YJR075W, strain HOC1, stronger effect = lower value 1.01 | locus YNL153C, strain GIM3, stronger effect = lower value 1.02 | locus YNL175C, strain NOP13, stronger effect = lower value 1.01 | locus YNL197C, strain WHI3, stronger effect = lower value 1.05 | locus YNL224C, strain SQS1, stronger effect = lower value 1.01 | locus YNL322C, strain KRE1, stronger effect = lower value 1.02 | locus YOR083W, strain WHI5 (second series), stronger effect = lower value 0.989 | locus YPL055C, strain LGE1, stronger effect = lower value 0.998
